A selection: hits, their analogues and other compounds. The true share with any hit is near 2.4%.
Pol iota inh – qHTS for Inhibitors of Polymerase Iota; Pol iota fluorescent replication assay, 10 min; Potency, µM (series often up to 115 µM), for inactives: at the highest dose activity, negative = inhibition, usual class: inhibitors; 1% of 390,000 active; AID 588590, 2011
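Fluorescent replication assay read twice, at 0 min and 10 min after adding 50 nM (final) substrate. Enzyme (10 nM) and compounds were first incubated 15 min at room temperature; enzyme-free buffer wells were negative controls.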
TDP1 block – qHTS Assay for Inhibitors of Tyrosyl-DNA Phosphodiesterase (TDP1) | recombinant TDP1, AlphaScreen DNA substrate cleavage | Potency, µM (series often up to 130 µM), for inactives: at the top dose activity change, negative = inhibition, most hits filed as inhibitors | Tyrosyl-DNA phosphodiesterase 1 (Homo sapiens), Q9NUW8 | 0.28% of 350,000 active; further: on the % scale 0 is the no-effect control and ±100 the full control effect; nearly all actives have a fitted effect of over 40% in size
Target sequence (Q9NUW8 whole entry, looked up): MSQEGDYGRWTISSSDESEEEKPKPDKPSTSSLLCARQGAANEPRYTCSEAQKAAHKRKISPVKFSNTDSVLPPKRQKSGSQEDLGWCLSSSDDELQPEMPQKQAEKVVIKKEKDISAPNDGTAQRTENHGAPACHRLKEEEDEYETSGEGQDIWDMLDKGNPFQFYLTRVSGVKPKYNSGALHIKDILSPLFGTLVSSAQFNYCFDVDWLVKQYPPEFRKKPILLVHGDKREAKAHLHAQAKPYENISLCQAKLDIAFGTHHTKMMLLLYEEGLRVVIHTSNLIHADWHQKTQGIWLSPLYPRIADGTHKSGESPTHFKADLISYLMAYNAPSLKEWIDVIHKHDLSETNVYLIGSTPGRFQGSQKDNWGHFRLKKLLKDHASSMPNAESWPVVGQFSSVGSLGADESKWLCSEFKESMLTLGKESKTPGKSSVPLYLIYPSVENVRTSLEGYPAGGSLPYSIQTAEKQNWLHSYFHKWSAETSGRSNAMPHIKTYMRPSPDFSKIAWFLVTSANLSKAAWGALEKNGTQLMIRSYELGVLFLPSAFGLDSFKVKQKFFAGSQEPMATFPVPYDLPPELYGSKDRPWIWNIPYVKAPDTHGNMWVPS
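E. coli-derived human Tdp1, 1 nM final. Cpd preinc 15 min RT; substrate 15 nM final, 5 min RT; AS bead mix 10 ug/ml final, 10 min RT. Signal loss = tyrosine-FITC cleavage. No-enzyme wells = max signal.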
Pol eta inh – qHTS for Inhibitors of Polymerase Eta; DNA polymerase eta (Homo sapiens), Q9Y253; recombinant Pol eta, fluorescent DNA replication assay; Potency, µM (highest dose often 114 µM), inactives show at the highest dose activity change, negative = inhibition, usual class: inhibitors; 1.2% of 390,000 active; AID 588591, 2011; further: on the % scale 0 is the no-effect control and ±100 the full control effect
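Pol eta (10 nM) was preincubated with compounds for 15 min at room temperature, after which fluorescent replication substrate (50 nM final) was added to start the reaction. Fluorescence was read kinetically at 0 and 10 min.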
POLB inh – qHTS Assay for Inhibitors of DNA Polymerase Beta; P06746; Pol beta primer extension/strand displacement, fluorescence kinetic; Potency, µM (titrated, usually from 114 µM), without a hit: at the highest dose activity change, negative = inhibition, actives largely listed as inhibitors; 1.3% of 340,000 active; further: on the % scale 0 is the no-effect control and ±100 the full control effect
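Values derive from four-parameter Hill fits of normalized kinetic data: reads at 0 and 10 min following addition of 50 nM substrate to 10 nM Pol beta preincubated 15 min with compound.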
POLK inh – qHTS for Inhibitors of Polymerase Kappa | DNA polymerase kappa (Homo sapiens), Q9UBT6 | purified Pol kappa, fluorescent DNA synthesis assay, 10 min | Potency, µM (highest dose often 107 µM), without a hit: at the highest dose activity, negative = inhibition, most hits filed as inhibitors | 0.53% of 400,000 active | AID 588579, 2011; further: on the % scale 0 is the no-effect control and ±100 the full control effect
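Fluorescent qHTS in 1536-well format: enzyme (10 nM) and compound sat 15 min at room temperature before 50 nM substrate (final) was added. Signal taken at 0 and 10 min; no-enzyme buffer wells were negative controls.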
Active calls of the source: *; ? = inconclusive; . = no result shown; ! = a repeat was not active; [ ] = dose if it differs, or a comment. The call rests on the fitted dose curve; in most records, active means well fitted curve in the direction sought with a large enough effect; inconclusive means small, poorly fitted or top-dose-only effect, or another doubt; inactive means no such curve, though single readings can be large; an effect the other way counts as inactive or inconclusive. Potency means the concentration at half of the fitted maximal effect.

SMILES	Pol iota inh	TDP1 block	Pol eta inh	POLB inh	POLK inh
O=[N+]([O-])c1ccc(O)c(Nc2ncnc3ccccc23)c1	-19.5%	3.7%	?	28.2µM*	-10.5%
COc1ccc(NC(=O)CSc2ccc(-c3cccs3)nn2)cc1	89.1µM*	2.6%	-11.8%	-0.2%	-3.7%
COc1ccc2nc(NC(=O)c3cc(=O)c4cc(C)c(C)cc4o3)sc2c1	30.5%	7.4%	-12.1%	-10.9%	-14.6%
CCN1CCN(c2c(S(=O)(=O)c3ccc(C)c(C)c3)cnc3cc(OC)c(OC)cc23)CC1	6.1%	-1.0%	-14.5%	10.9%	0.7%
CC1(C)C(=O)Nc2ccccc2N1C(=O)COc1ccc(S(=O)(=O)N2CCOCC2)cc1Cl	?	-2.0%	?	25.1µM*	-19.5%
CC(C)=CCC/C(C)=C/COc1c2occc2cc2ccc(=O)oc12	3.2%	20µM*!	?	.	-25.0%
CCOc1ccc(CNC(=O)C2CCCN(c3nc4c(C)cc(C)cc4s3)C2)cc1 (centres undefined)	45.0%	-1.0%	-23.9%	32.3%	8.6%
CN(C[C@@H](CC1CCCCC1)N(C[C@H](Cc1ccccc1)N(CCc1ccccc1)N=O)N=O)N=O	24.4%	5.1%	-14.8%	-2.0%	-19.3%
Cc1cc(C)c(NC(=O)Cn2nnc(-c3nc(-c4ccncc4)no3)c2N)c(C)c1	19.8%	5.6%	.	14.7%	0.7%
NC(=O)c1ccc(N=C2C(=O)Nc3ccc([N+](=O)[O-])cc32)cc1	?	7.6%	20µM*	?	-9.0%
Cc1ccc(-c2nc3ccccc3o2)cc1NC(=O)COc1ccccc1C	-22.7%	.	.	.	5.5%
NS(=O)(=O)c1ccc(CCNC(=O)c2cc(-c3ccco3)nc3ccccc23)cc1	-20.4%	-4.2%	?	.	-20.0%
CCCCN1/C(=C/c2ccc3ccccc3[n+]2CC)Sc2ccccc21	5.2%	2.4%	-23.3%	50.1µM*	-40.4%
O=C(CCc1nc2ccccc2c(=O)[nH]1)NCC(=O)Nc1ccc(F)c(F)c1	26.9%	.	-6.8%	.	-11.3%
CCC(C)NC(=O)c1ccc2nc(-c3ccco3)c(-c3ccco3)nc2c1 (centres undefined)	22.4µM*	.	.	.	?
O=C(NCc1ccccc1F)c1ccc(CN2CC(=O)N3CCCCC3C2=O)cc1 (centres undefined)	-15.4%	0.0%	-9.1%	16.8%	-0.5%
O=C(Cc1nnc(CNC(=O)c2ccccc2)s1)Nc1ccc(C(F)(F)F)cc1Cl	.	0.9%	.	.	.
O=C1CCCC2=C1C1(CCS(=O)(=O)C1)N=C(Nc1nc3ccccc3o1)N2 (centres undefined)	.	-7.8%	.	.	.
O=C(CSCc1ccc(Cl)cc1)N/N=C/c1ccc(OCC(=O)Nc2ccccc2)cc1	?	-2.9%	-16.4%	79.4µM*	0.1%
N#Cc1ccsc1NC(=O)COc1ccc(-c2nnco2)cc1	?	-8.0%	20µM*	?	-40.5%
CC(C)=CCC/C(C)=C/COc1c2ccoc2cc2oc(=O)ccc12	-26.2%	.	.	.	4.3%
Cc1ccc(OCCCCn2c(CCNC(=O)C3CCCCC3)nc3ccccc32)cc1	12.6%	0.9%	.	.	-18.4%
CC(C)c1ccc(NC(=O)C2CCN(C(=O)c3ccc(F)cc3)CC2)cc1	17.0%	.	-22.6%	4.0%	-7.2%
CCOc1cc(/C=C(\C#N)C(=O)Nc2cccc(C(=O)O)c2)cc(Br)c1OC(=O)c1ccc(OC)cc1	?	-3.5%	79.4µM*	15.8µM*	?
O=C(NCc1ccco1)c1ccc(S(=O)(=O)N2CCOCC2)cc1	15.8µM*	.	?	35.5µM*	?
SMILES	Pol iota inh	TDP1 block	Pol eta inh	POLB inh	POLK inh
O=C(Nc1nc(-c2ccco2)c(-c2ccco2)s1)C1CCC1	?	8.2%	25.1µM*	?	?
Cc1c(C(=O)NNC(=O)c2csc(N3CCOCC3)n2)oc2ccc(Br)cc12	.	.	25.1µM*	.	.
CCc1ccc(OCC(=O)NNC(=O)c2cc3ccccc3o2)cc1	32.7%	2.6%	8.9%	25.1µM*	-22.6%
Cc1cc(C)n(CCc2nc(-c3ccc(C)o3)cs2)n1	?	-2.0%	15.8µM*	50.1µM*	-23.1%
Nc1ccc2cccnc2c1	-5.2%	.	.	.	-3.8%
Cc1cccc(NC(=O)CNC(=O)Cn2ncc(Cl)c(Cl)c2=O)c1C	15.8µM*	14.1µM*	3.98µM*	.	?
O=C(O)Cc1c(Cl)ccc(Cl)c1Cl	.	8.9%	.	.	12.8%[60.1 µM]
CCOc1ccc(-n2ccnc2SCC(=O)Nc2nc3ccc(C)cc3s2)cc1	6.4%	-1.1%	89.1µM*	25.1µM*	-9.1%[60.1 µM]
O=C1NC(=S)S/C1=C/c1ccc(OC(=O)c2ccco2)cc1	-11.9%	50.1µM*	?	?	-1.9%
COc1cccc(/C=C(/C#N)c2ccc(F)cc2)c1OCc1cccc(C(=O)O)c1	?	-3.2%	?	39.8µM*	-28.1%
CC[C@H](C)[C@H](NC(=O)[C@H](Cc1ccc(O)cc1)NC(=O)[C@H](Cc1cnc[nH]1)NC(=O)[C@H](CCCNC(=N)N)NC(=O)[C@H](CC(C)C)NC(=O)[C@H](C)NC(=O)[C@H](CO)NC(=O)[C@H](Cc1ccc(O)cc1)NC(=O)[C@H](Cc1ccc(O)cc1)NC(=O)[C@H](CCCNC(=N)N)NC(=O)[C@H](C)NC(=O)[C@H](CC(C)C)NC(=O)[C@H](CC(=O)O)NC(=O)[C@H](CCC(=O)O)NC(=O)[C@H](C)NC(=O)[C@@H]1CCCN1C(=O)[C@H](C)NC(=O)[C@H](CC(=O)O)NC(=O)[C@H](CCC(=O)O)NC(=O)CNC(=O)[C@@H]1CCCN1C(=O)[C@H](CC(N)=O)NC(=O)[C@H](CC(=O)O)NC(=O)[C@@H]1CCCN1C(=O)[C@H](CCCCN)NC(=O)[C@H](CO)NC(=O)[C@@H]1CCCN1C(=O)[C@@H](N)Cc1ccc(O)cc1)C(=O)N[C@@H](CC(N)=O)C(=O)N[C@@H](CC(C)C)C(=O)N[C@H](C(=O)N[C@H](C(=O)N[C@@H](CCCNC(=N)N)C(=O)N[C@@H](CCC(N)=O)C(=O)N[C@@H](CCCNC(=N)N)C(=O)N[C@@H](Cc1ccc(O)cc1)C(N)=O)[C@@H](C)O)[C@@H](C)CC	.	8.2%	.	.	7.0%[60.1 µM]
CC1=C(c2ccc(C(C)C)cc2)S(=O)(=O)N=C1N1CCN(C(=O)c2ccco2)CC1	50.1µM*	-3.6%	-18.5%	-16.4%	?
C=C(C)C(=O)Nc1cccc(C2=NOC3(C2)C[C@@H](C(N)=O)N(C(=O)[C@H]2CCC(=O)N2)C3)c1 (some centres undefined)	-5.9%	-5.9%	0.6%	56.2µM*	-11.1%
CCc1ccc(NC(=O)CC2C(=O)N(c3ccc(C)cc3)C(=O)N2C2CCCC2)cc1 (centres undefined)	13.3%	1.3%	-23.0%	-1.1%	-6.1%
O=C(Nc1ccc(S(=O)(=O)Nc2ncccn2)cc1)C1=COCCO1	50.1µM*	-0.9%[0.505 µM]	?	.	-25.0%
Cc1nn(Cc2noc(C(=O)NC3CCC(C)CC3)n2)c(C)c1Br (centres undefined)	17.2%	-2.8%	-18.2%	48.4%	-14.3%
COc1ccc(C(=O)c2cn(Cc3cccc(C)c3)c3cc4c(cc3c2=O)OCCO4)cc1OC	51.3%	6.9%	-13.7%	2.6%	5.8%
CCc1nc2scc(-c3cccs3)c2c(=O)o1	?	-10.9%	?	31.6µM*	-13.2%
O=C(Nc1cc(C(=O)Nc2ccc(S(=O)(=O)O)cc2S(=O)(=O)O)cc(C(=O)Nc2ccc(S(=O)(=O)O)cc2S(=O)(=O)O)c1)Nc1cc(C(=O)Nc2ccc(S(=O)(=O)O)cc2S(=O)(=O)O)cc(C(=O)Nc2ccc(S(=O)(=O)O)cc2S(=O)(=O)O)c1	1.26µM*	5.01µM*	0.1µM*	0.224µM*	0.178µM*!
Cc1cccc(OCC(=O)Nc2ccc(Cl)c(-c3nc4ccccc4[nH]3)c2)c1	5.8%	6.8%	.	8.5%	-9.5%
COc1ccc(CNC(=O)c2cc3c(=O)n4ccccc4nc3n(Cc3cccnc3)c2=N)cc1	?	-1.6%	-16.0%	0.4%	-26.7%
CCn1cc2nc(SCC(=O)Nc3ccc(F)cc3F)n(Cc3ccccc3)c(=O)c2n1	11.7%	1.4%	-21.7%	17.1%	-20.1%
